Experimental data published in PubChem BioAssay AID1159580 (chemical genetic matrix, 2015).
“And” between values parts separate entries of the source, which are not always exact repeats. Equal entries are not always repeated. In all, about 5,500 compounds went through this assay and about 2,000 (36%) were called active. Inconclusive results (about 18%) are left out. Cut-off read from the data, not from the text of the source: active = normalized growth mostly below about 0.91 (no sharp cut-off); inconclusive = no clear call, values can overlap the other calls; inactive = mostly above about 0.92. The list shows a part of the results.

Assay: chemical genetic growth profiling, strain panel (AID 1159580);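 note: tested at 20 µM; growth read once vehicle control cultures reached saturation at 30 °C; 1 = growth at the plate median or of vehicle wells; lower values mean less growth of the strain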
Settings: S. cerevisiae deletion strains, growth OD

Measured: normalized growth

CC1(C)S[C@@H]2[C@H](NC(=O)[C@@H](N)c3ccc(O)cc3)C(=O)N2[C@H]1C(=O)O
inactive: locus YAL013W, strain DEP1, stronger effect = lower value 1.01 | locus YAL021C, strain ccr4, stronger effect = lower value 0.97 | locus YAL026C, strain drs2, stronger effect = lower value 0.976 | locus YAL030W, strain snc1, stronger effect = lower value 0.999 | locus YBL061C, strain skt5, stronger effect = lower value 1.01 | locus YBR009C, strain hhf1, stronger effect = lower value 0.951 | locus YBR021W, strain FUR4, stronger effect = lower value 1 | locus YBR023C, strain chs3, stronger effect = lower value 0.996 | locus YBR171W, strain sec66, stronger effect = lower value 0.987 | locus YBR229C, strain ROT2, stronger effect = lower value 1 | locus YBR231C, strain swc5, stronger effect = lower value 1 | locus YBR279W, strain paf1, stronger effect = lower value 0.99 | locus YCL011C, strain gbp2, stronger effect = lower value 0.988 | locus YCL016C, strain dcc1, stronger effect = lower value 0.992 | locus YCL029C, strain bik1, stronger effect = lower value 1.01 | locus YCL069W, strain vba3, stronger effect = lower value 0.989 | locus YCR088W, strain abp1, stronger effect = lower value 0.983 | locus YDL005C, strain med2, stronger effect = lower value 0.993 | locus YDL035C, strain GPR1, stronger effect = lower value 1.02 | locus YDL040C, strain nat1, stronger effect = lower value 0.995 | locus YDL074C, strain BRE1, stronger effect = lower value 1.01 | locus YDL101C, strain DUN1, stronger effect = lower value 1.01 | locus YDL185W, strain tfp1, stronger effect = lower value 0.997 | locus YDL192W, strain arf1, stronger effect = lower value 1 | locus YDR001C, strain nth1, stronger effect = lower value 0.964 | locus YDR069C, strain doa4, stronger effect = lower value 1.01 | locus YDR101C, strain arx1, stronger effect = lower value 1 | locus YDR137W, strain rgp1, stronger effect = lower value 0.938 | locus YDR159W, strain sac3, stronger effect = lower value 0.991 | locus YDR162C, strain NBP2, stronger effect = lower value 1.03 | locus YDR195W, strain ref2 0.98 | locus YDR297W, strain sur2, stronger effect = lower value 0.998 | locus YDR318W, strain mcm21, stronger effect = lower value 0.998 | locus YDR334W, strain swr1, stronger effect = lower value 0.982 | locus YDR335W, strain msn5, stronger effect = lower value 0.996 | locus YDR388W, stronger effect = lower value 1.01 | locus YDR392W, strain spt3, stronger effect = lower value 0.936 | locus YDR502C, strain sam2, stronger effect = lower value 0.999 | locus YEL003W, strain gim4, stronger effect = lower value 0.991 | locus YEL037C, strain rad23, stronger effect = lower value 0.983 | locus YEL061C, strain CIN8 (second series), stronger effect = lower value 0.988 | locus YEL061C, strain CIN8, stronger effect = lower value 1.01 | locus YER015W, strain faa2, stronger effect = lower value 0.998 | locus YER016W, strain bim1, stronger effect = lower value 0.967 | locus YER110C, stronger effect = lower value 1.01 | locus YER111C, strain swi4, stronger effect = lower value 0.98 | locus YER155C, strain BEM2 (second series), stronger effect = lower value 0.996 | locus YER155C, strain BEM2, stronger effect = lower value 1 | locus YER167W, strain BCK2, stronger effect = lower value 1.01 | locus YFR010W, strain ubp6, stronger effect = lower value 0.987 | locus YGL078C, strain dbp3, stronger effect = lower value 1 | locus YGL086W, strain mad1, stronger effect = lower value 0.994 | locus YGL167C, strain pmr1, stronger effect = lower value 1.01 | locus YGL173C, strain kem1, stronger effect = lower value 1.02 | locus YGL227W, strain vid30, stronger effect = lower value 1 | locus YGL240W, strain doc1, stronger effect = lower value 1.02 | locus YGL248W, strain PDE1, stronger effect = lower value 1.02 | locus YGL253W, strain hxk2, stronger effect = lower value 0.99 | locus YGR078C, strain PAC10, stronger effect = lower value 1 | locus YGR135W, strain pre9, stronger effect = lower value 0.986 | locus YGR252W, strain gcn5, stronger effect = lower value 0.954 | locus YHR013C, strain ard1, stronger effect = lower value 1.03 | locus YHR027C, strain rpn1, stronger effect = lower value 0.989 | locus YHR030C, strain SLT2, stronger effect = lower value 1.01 and 1.03 | locus YHR079C, strain IRE1 (second series), stronger effect = lower value 0.996 | locus YHR079C, strain IRE1, stronger effect = lower value 1.06 | locus YHR094C, strain hxt1, stronger effect = lower value 1 | locus YHR129C, strain ARP1, stronger effect = lower value 1.01 | locus YHR142W, strain chs7, stronger effect = lower value 0.982 | locus YHR200W, strain rpn10, stronger effect = lower value 0.995 | locus YIL066C, strain RNR3, stronger effect = lower value 1.03 | locus YIL073C, strain SPO22, stronger effect = lower value 1.04 | locus YIL125W, strain kgd1, stronger effect = lower value 1 | locus YIR030C, strain dcg1, stronger effect = lower value 1 | locus YJL092W, strain hpr5, stronger effect = lower value 0.991 | locus YJL095W, strain BCK1 (second series), stronger effect = lower value 0.983 | locus YJL095W, strain BCK1, stronger effect = lower value 1.02 and 1.06 | locus YJL115W, strain asf1, stronger effect = lower value 0.979 | locus YJL129C, strain trk1, stronger effect = lower value 1 | locus YJL134W, strain LCB3, stronger effect = lower value 1.01 | locus YJL154C, strain vps35, stronger effect = lower value 0.991 | locus YJL164C, strain tpk1, stronger effect = lower value 0.995 | locus YJL166W, strain qcr8, stronger effect = lower value 1.02 | locus YJL168C, strain set2, stronger effect = lower value 0.997 | locus YJL187C, strain SWE1 (second series), stronger effect = lower value 1.01 | locus YJL187C, strain SWE1, stronger effect = lower value 0.998 | locus YJR043C, strain POL32, stronger effect = lower value 1.01 | locus YJR066W, strain TOR1, stronger effect = lower value 1.01 | locus YJR075W, strain HOC1, stronger effect = lower value 1.02 | locus YKL009W, strain mrt4, stronger effect = lower value 1.02 | locus YKL068W, stronger effect = lower value 1 | locus YKL085W, strain MDH1 (second series), stronger effect = lower value 1.01 | locus YKL085W, strain MDH1, stronger effect = lower value 1.01 | locus YKL160W, strain elf1, stronger effect = lower value 1.01 | locus YKR001C, strain vps1, stronger effect = lower value 0.982 | locus YKR026C, strain gcn3, stronger effect = lower value 1.07 | locus YKR091W, strain srl3, stronger effect = lower value 1 | locus YLL001W, strain dnm1, stronger effect = lower value 1.02 | locus YLL026W, stronger effect = lower value 0.992 | locus YLL041C, strain sdh2, stronger effect = lower value 0.999 | locus YLR027C, strain aat2, stronger effect = lower value 0.993 | locus YLR039C, strain RIC1, stronger effect = lower value 1 | locus YLR058C, strain SHM2, stronger effect = lower value 1.01 | locus YLR102C, strain apc9, stronger effect = lower value 0.997 | locus YLR113W, strain HOG1, stronger effect = lower value 1.04 | locus YLR221C, strain rsa3, stronger effect = lower value 0.991 | locus YLR258W, strain gsy2, stronger effect = lower value 0.991 | locus YLR262C, strain YPT6 (second series), stronger effect = lower value 0.975 | locus YLR262C, strain YPT6, stronger effect = lower value 1.09 | locus YLR268W, strain sec22, stronger effect = lower value 1.01 | locus YLR320W, strain mms22, stronger effect = lower value 0.987 | locus YLR330W, strain CHS5, stronger effect = lower value 1.01 | locus YLR342W, strain FKS1 (second series), stronger effect = lower value 0.974 | locus YLR342W, strain FKS1, stronger effect = lower value 1.01 | locus YLR357W, strain rsc2, stronger effect = lower value 1.02 | locus YLR370C, strain arc18, stronger effect = lower value 0.999 | locus YLR371W, strain rom2, stronger effect = lower value 0.991 | locus YLR384C, strain iki3, stronger effect = lower value 0.989 | locus YLR418C, strain cdc73, stronger effect = lower value 0.994 | locus YML016C, strain PPZ1, stronger effect = lower value 1.01 | locus YML032C, strain rad52, stronger effect = lower value 1.01 | locus YML120C, strain ndi1, stronger effect = lower value 0.997 | locus YML124C, strain tub3, stronger effect = lower value 0.985 | locus YMR058W, strain fet3, stronger effect = lower value 0.995 | locus YMR078C, strain ctf18, stronger effect = lower value 0.994 | locus YMR125W, strain sto1, stronger effect = lower value 0.998 | locus YMR129W, stronger effect = lower value 0.988 | locus YMR205C, strain PFK2, stronger effect = lower value 1 | locus YMR223W, strain ubp8, stronger effect = lower value 0.997 | locus YMR231W, strain pep5, stronger effect = lower value 1 | locus YMR263W, strain SAP30, stronger effect = lower value 1 | locus YMR307W, strain GAS1, stronger effect = lower value 0.969 | locus YNL067W, strain RPL9B, stronger effect = lower value 1.01 | locus YNL071W, strain lat1, stronger effect = lower value 0.984 | locus YNL153C, strain GIM3, stronger effect = lower value 1 | locus YNL183C, strain NPR1, stronger effect = lower value 1 | locus YNL209W, strain ssb2, stronger effect = lower value 0.995 | locus YNL233W, strain BNI4, stronger effect = lower value 1.02 | locus YNL248C, strain rpa49, stronger effect = lower value 1.03 | locus YNL250W, strain rad50, stronger effect = lower value 1 | locus YNL271C, strain bni1, stronger effect = lower value 1 | locus YNL298W, strain CLA4, stronger effect = lower value 0.984 | locus YNL307C, strain MCK1, stronger effect = lower value 1.03 | locus YNL322C, strain KRE1 (second series), stronger effect = lower value 1 | locus YNL322C, strain KRE1, stronger effect = lower value 1.01 | locus YNR049C, strain mso1, stronger effect = lower value 0.985 | locus YNR052C, strain pop2, stronger effect = lower value 0.999 | locus YOL012C, strain htz1 1.31 | locus YOL147C, strain pex11, stronger effect = lower value 1.01 | locus YOR001W, strain rrp6, stronger effect = lower value 0.997 | locus YOR061W, strain CKA2, stronger effect = lower value 1.02 | locus YOR069W, strain VPS5, stronger effect = lower value 1.01 | locus YOR070C, strain gyp1, stronger effect = lower value 0.999 | locus YOR080W, strain dia2, stronger effect = lower value 1.01 | locus YOR083W, strain WHI5, stronger effect = lower value 1.03 | locus YOR106W, strain vam3, stronger effect = lower value 1 | locus YOR136W, strain idh2, stronger effect = lower value 0.994 | locus YOR144C, strain elg1, stronger effect = lower value 0.991 | locus YOR184W, strain ser1, stronger effect = lower value 1.03 | locus YOR231W, strain MKK1, stronger effect = lower value 1.05 | locus YOR265W, strain rbl2, stronger effect = lower value 0.997 | locus YOR270C, strain vph1, stronger effect = lower value 0.962 | locus YOR290C, strain snf2, stronger effect = lower value 0.975 | locus YOR316C, strain cot1, stronger effect = lower value 0.999 | locus YPL051W, strain arl3, stronger effect = lower value 1.01 | locus YPL078C, strain atp4, stronger effect = lower value 1.01 | locus YPL106C, strain sse1, stronger effect = lower value 0.974 | locus YPL240C, strain hsp82, stronger effect = lower value 0.993 | locus YPL241C, strain CIN2, stronger effect = lower value 1.01 | locus YPL256C, strain CLN2, stronger effect = lower value 1.05 | locus YPR119W, strain clb2, stronger effect = lower value 1 | locus YPR141C, strain kar3, stronger effect = lower value 1.03 | locus YPR163C, strain tif3, stronger effect = lower value 1 | locus YPR167C, strain met16, stronger effect = lower value 0.998 | strain wtn01, stronger effect = lower value 0.976
